Bioassay records: PubChem BioAssay, National Center for Advancing Translational Sciences (NCATS)
hNpr1 antagonist = antagonists of human natriuretic peptide receptor Npr1. HEK293 hNpr1 GloSensor cGMP, ANP-stimulated luminescence. AID 1347048. 76,000 compounds, 1.6% hits. P16066. Potency, µM (doses to about 46.3 µM), usual class: inhibitors; calls by dose curve; note: nearly all actives have a fitted effect of over 60% in size
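Compound pre-incubated 30 min at room temperature on GloSensor-loaded HEK293 cells stably carrying hNpr1 and the pGS-40F cGMP biosensor. Stimulation uses hNppA at 0.1 nM final; luminescence is taken at baseline and 20 min post-agonist.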
HEK cytotox = cytotoxic compounds in HEK 293 cells; 94,000 compounds, 6.6% hits; HEK 293 viability, ATP luminescence (CellTiter-Glo), 48-72 h; Potency, µM (highest dose often 115 µM), actives largely listed as inhibitors; note: nearly all actives have a fitted effect of over 60% in size
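Cytotoxicity was scored by loss of ATP-coupled luminescence (CellTiter-Glo) in HEK 293 cells. Compound treatment ran 48 or 72 hr at 37 degree Celsius, 5% CO2, 95% humidity.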
FLuc inh = Photinus pyralis luciferase inhibition. purified P. pyralis luciferase, luminescence, biochemical. 76,000 compounds, 2.5% hits. P08659. Potency, µM (highest dose often 115 µM), usual class: inhibitors; note: nearly all actives have a fitted effect of over 65% in size
Target sequence (P08659 whole entry, looked up): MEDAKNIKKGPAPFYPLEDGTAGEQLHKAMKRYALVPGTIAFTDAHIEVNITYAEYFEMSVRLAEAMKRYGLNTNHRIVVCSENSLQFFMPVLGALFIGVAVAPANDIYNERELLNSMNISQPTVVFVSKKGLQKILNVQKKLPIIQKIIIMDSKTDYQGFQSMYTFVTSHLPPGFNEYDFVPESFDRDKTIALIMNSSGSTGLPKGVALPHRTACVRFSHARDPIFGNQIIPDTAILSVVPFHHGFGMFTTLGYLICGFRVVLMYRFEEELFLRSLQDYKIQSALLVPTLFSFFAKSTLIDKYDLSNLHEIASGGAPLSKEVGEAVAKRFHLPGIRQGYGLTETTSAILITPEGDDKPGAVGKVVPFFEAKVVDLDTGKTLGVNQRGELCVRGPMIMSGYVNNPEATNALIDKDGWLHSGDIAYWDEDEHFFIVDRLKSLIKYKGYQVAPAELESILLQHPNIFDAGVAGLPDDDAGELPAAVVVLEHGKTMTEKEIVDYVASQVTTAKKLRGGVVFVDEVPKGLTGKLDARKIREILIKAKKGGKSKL
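Inhibitors were tested against purified firefly luciferase in a biochemical, low-substrate format (both substrates at 10uM) and luminescence measured with a CCD imager.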
NIH3T3 tox = cytotoxic compounds in NIH 3T3 cells; AID 1345082; Potency, µM (highest dose often 96.7 µM), actives largely listed as inhibitors; 94,000 compounds, 4.3% hits; NIH 3T3 viability, CellTiter-Glo ATP luminescence, 48-72 h; note: nearly all actives have a fitted effect of over 55% in size
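Cells were seeded at 400 per well, treated with pin-transferred compound, and kept 48 or 72 hr at 37 °C before CellTiter-Glo addition and luminescence imaging of cellular ATP.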
A number is an active result; . = inactive; ? = inconclusive; / = no result given. The list is not random: actives were taken first. Their share in the collection is about 11%. Unless noted, calls come from the whole dose curve; as a rule, active = well fitted curve in the direction sought with a large enough effect; inconclusive = small, poorly fitted or top-dose-only effect, or another doubt; inactive = no such curve, though single readings can be large; an effect the other way counts as inactive or inconclusive.

SMILES	hNpr1 antagonist	HEK cytotox	FLuc inh	NIH3T3 tox
COc1cccc(CN2C(=O)CCCCC2C(=O)N2CCN(c3ncccn3)CC2)c1 (stereo unspecified)	/	.	/	.
Cc1nc2c(OCC(=O)c3ccccc3)cccn2c(=O)c1-c1cc(C)n(-c2ccccc2)n1	.	?	39.8µM	.
COC(=O)c1ccc2c(c1)nc1n2[C@@H](CNCc2ccc(F)c(F)c2)COC1	.	?	.	?
O=C(NCc1ccccc1)N1CC(Oc2ccc(-c3nc(-c4ccccc4)no3)cc2)C1	?	?	2.5µM	.
Cc1nn(-c2ccccc2)c2c1C(C)N(C1CN(C(=O)c3ccc(Cl)cc3)C1)C2=O (stereo unspecified)	/	.	/	.
COc1ccc(CN2CCC3(C2)C(=O)Nc2ccccc23)cc1 (stereo unspecified)	/	?	/	.
CC(C)NC(=O)C1CCCN(Cc2cccc(-c3ccc(F)cc3F)c2)C1 (stereo unspecified)	/	35µM	/	?
Cn1cccc1C(=O)N1CCC2(CC1)CN(Cc1ccccc1)CC2CO (stereo unspecified)	.	?	.	?
Cn1cccc1C(=O)N1CC(n2cc(C(=O)N3CCOCC3)nn2)C1	/	.	/	.
Cc1ccc(C(=O)N2CCCC(C(=O)N3CCC(N4CCOC4=O)CC3)C2)cc1 (stereo unspecified)	/	.	/	.
O=C(c1ccc(-c2ccc(N3CCSCC3)nc2)cc1)N1CCCCC1	10µM	?	?	35µM
CC(C)NC(=O)c1cc(-c2ccc(F)cc2)nc2c1cnn2C	/	79.4µM	/	?
COCCn1cnc2ccc(-c3ccc4c(ccn4C)c3)nc2c1=O	.	?	?	44.7µM
O=C(C1CCN(Cc2ccccc2-c2ccccc2F)CC1)N1CCOCC1	/	.	/	.
Cn1ncc2c(C(=O)NCc3ccc(C(F)(F)F)cc3)cc(-c3ccccc3C(F)(F)F)nc21	/	18µM	/	?
CN(CCn1ccnc1)c1ccc(-c2nc(-c3cccc(Cl)c3)no2)cn1	?	35.5µM	3.16µM	?
Cc1cc(C(=O)N2CC(Oc3ccc(-c4nc(-c5ccccc5)no4)cc3)C2)n(C)n1	5.6µM	11µM	?	?
CN(C)c1ccc(-c2cc3c(ccn3C)c(C(=O)NCc3cccnc3)n2)cc1	.	?	?	?
OCC1CN(Cc2cc(F)cc(Br)c2)CC12CCNCC2 (stereo unspecified)	.	31.6µM	.	?
Cc1ccc(C(=O)NC2CCCN(c3cc(-c4ccc(F)cc4)[nH]n3)C2)cn1 (stereo unspecified)	.	20µM	?	.
OCCNc1ncnc2ccc(-c3cccc(O)c3)cc12	.	.	.	?
Cc1ccc(C(=O)N2CCC(N3C(=O)CCC3C(=O)NCc3ccccc3)CC2)c(C)c1 (stereo unspecified)	.	.	.	.
Cc1ccc(-c2noc([C@@H]3C[C@@H](O)CN3Cc3ccc(C(=O)O)cc3)n2)cc1F	.	.	50.1µM	.
COc1ccc(CC(=O)Nc2ccc3n(c2=O)C[C@H]2C[C@@H]3CN(C(=O)c3ccc4ccccc4c3)C2)cc1	.	.	.	?
O=C(NC1CCCCCCC1)c1ccc(Cn2ccn3nc4c(c3c2=O)CCCC4)cc1	.	32µM	.	?
SMILES	hNpr1 antagonist	HEK cytotox	FLuc inh	NIH3T3 tox
CN(C)c1cccc(-c2cnc(NC(=O)c3ccncc3)c3c2CCO3)c1	.	?	.	.
Cc1nn(-c2ccccc2)c2c1C(C)N(C1CCN(C(=O)c3cccc(C(F)(F)F)c3)C1)C2=O (stereo unspecified)	/	35µM	/	?
CC(=O)N1CCn2cc(C(=O)Nc3ccc(Cl)cc3Cl)nc2C1	/	.	/	?
O=C(c1ccccc1Cl)N1CCCC(C(=O)N2CCC(N3CCOCC3=O)CC2)C1 (stereo unspecified)	/	.	/	.
COCCN(Cc1nccs1)C(=O)c1cnc(-c2ccccn2)[nH]c1=O	.	40µM	.	?
CCOC(=O)C1(Cc2cccc(C(F)(F)F)c2)CCN(Cc2cc(C(C)C)n[nH]2)CC1	?	25.1µM	.	?
CCOC(=O)C1=C(C)N(Cc2ccc(C(=O)N3CCCCC3)cc2)C(=O)CC1c1cccc(C)c1 (stereo unspecified)	?	40µM	.	?
